Consider 18 sequences from article PMC12820563, “FoxP3 forms a head-to-head dimer in vivo and stabilizes its multimerization on adjacent microsatellites”.

The full ranking holds about 16,000 sequences; the median of “rpm ratio (pull-down/input)” is about 0.5, and the highest 2% start at about 5.5. This excerpt belongs to a sample that is enriched for the highest values.

This assay has as its target T1, MBP-FoxP3dN (Mus musculus, UniProt Q99JB6 188-423).
T1 sequence: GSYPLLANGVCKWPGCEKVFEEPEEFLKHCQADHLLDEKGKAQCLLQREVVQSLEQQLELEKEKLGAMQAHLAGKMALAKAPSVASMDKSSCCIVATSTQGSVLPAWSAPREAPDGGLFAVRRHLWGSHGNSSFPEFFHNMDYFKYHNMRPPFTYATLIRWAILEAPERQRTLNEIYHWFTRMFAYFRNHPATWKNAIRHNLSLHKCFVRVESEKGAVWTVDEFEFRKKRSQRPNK
Description: PD-seq (MBP pull-down with sequencing); 20 mM Tris-HCl pH 7.5, 100 mM NaCl, 1.5 mM MgCl2, 0.4 uM protein, 0.1 uM dsDNA library, 30 min, room temperature, amylose pull-down; high values mean tight binding. Particulars: protein: recombinant; tags: His6-MBP; chain copies: 2; dsDNA, one strand shown. In a few lines:
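E. coli-expressed mouse FoxP3 or FoxP1 fragment, N-terminus removed and tagged with His6-MBP, was used at 0.4 µM against 0.1 µM of a Klenow-filled degenerate double-stranded DNA library. After 30 min at room temperature in Tris pH 7.5 buffer with NaCl and MgCl2, complexes were pulled down on amylose resin and washed three times. Binding is pull-down over input reads-per-million enrichment from pooled replicates of the proteinase K-released, PCR-barcoded, Illumina-sequenced DNA.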
For “GATGATTGTTCTCCCAGCTGATGAATTGGAGCTGTCGAGTAAACAAATTTTCCTAATCTTTCTGTTCAAGCGCCATCTAC”, the binding signal is 0.312 RPM ratio (pull-down/input).

Take “GATGATTGTTCTCCCAGCTGATGAATTTGTGTTCTCGAGTAAACAAATTTTCCTAATCTTTCTGTTCAAGCGCCATCTAC”: the binding signal was 6.29 RPM ratio (pull-down/input). Next, “GATGATTGTTCTCCCAGCTGATGAATTATAGCCGTCGAGTAAACAAATTTTCCTAATCTTTCTGTTCAAGCGCCATCTAC”: 0.504 RPM ratio (pull-down/input); “GATGATTGTTCTCCCAGCTGATGAATTTCTCCACTCGAGTAAACAAATTTTCCTAATCTTTCTGTTCAAGCGCCATCTAC”: 0.272 RPM ratio (pull-down/input).

“GATGATTGTTCTCCCAGCTGATGAATTGTGCAATTCGAGTAAACAAATTTTCCTAATCTTTCTGTTCAAGCGCCATCTAC”: the binding signal was 6.39 RPM ratio (pull-down/input). Next, “GATGATTGTTCTCCCAGCTGATGAATTAACATAATCGAGTAAACAAATTTTCCTAATCTTTCTGTTCAAGCGCCATCTAC”: 0.409 RPM ratio (pull-down/input); “GATGATTGTTCTCCCAGCTGATGAATTGCAGCCTTCGAGTAAACAAATTTTCCTAATCTTTCTGTTCAAGCGCCATCTAC”: 2.83 RPM ratio (pull-down/input). Next, “GATGATTGTTCTCCCAGCTGATGAATTGTATCTGTCGAGTAAACAAATTTTCCTAATCTTTCTGTTCAAGCGCCATCTAC”: 1.2 RPM ratio (pull-down/input); “GATGATTGTTCTCCCAGCTGATGAATTTGGTGCCTCGAGTAAACAAATTTTCCTAATCTTTCTGTTCAAGCGCCATCTAC”: 1.91 RPM ratio (pull-down/input); “GATGATTGTTCTCCCAGCTGATGAATTTCGCTTGTCGAGTAAACAAATTTTCCTAATCTTTCTGTTCAAGCGCCATCTAC”: 3.29 RPM ratio (pull-down/input). Next, “GATGATTGTTCTCCCAGCTGATGAATTCTGTTATTCGAGTAAACAAATTTTCCTAATCTTTCTGTTCAAGCGCCATCTAC”: 6.72 RPM ratio (pull-down/input); “GATGATTGTTCTCCCAGCTGATGAATTTGTTGGCTCGAGTAAACAAATTTTCCTAATCTTTCTGTTCAAGCGCCATCTAC”: 7 RPM ratio (pull-down/input). For “GATGATTGTTCTCCCAGCTGATGAATTTAGCGGATCGAGTAAACAAATTTTCCTAATCTTTCTGTTCAAGCGCCATCTAC”, the binding signal was 0.292 RPM ratio (pull-down/input). Next, “GATGATTGTTCTCCCAGCTGATGAATTTTTTGTATCGAGTAAACAAATTTTCCTAATCTTTCTGTTCAAGCGCCATCTAC”: 0.521 RPM ratio (pull-down/input); “GATGATTGTTCTCCCAGCTGATGAATTCTCAGCTTCGAGTAAACAAATTTTCCTAATCTTTCTGTTCAAGCGCCATCTAC”: 0.293 RPM ratio (pull-down/input); “GATGATTGTTCTCCCAGCTGATGAATTCCCTGTTTCGAGTAAACAAATTTTCCTAATCTTTCTGTTCAAGCGCCATCTAC”: 0.346 RPM ratio (pull-down/input). Next, “GATGATTGTTCTCCCAGCTGATGAATTACCAGGGTCGAGTAAACAAATTTTCCTAATCTTTCTGTTCAAGCGCCATCTAC”: 0.252 RPM ratio (pull-down/input); “GATGATTGTTCTCCCAGCTGATGAATTGTTAGTTTCGAGTAAACAAATTTTCCTAATCTTTCTGTTCAAGCGCCATCTAC”: 4.23 RPM ratio (pull-down/input).
